# Assay results from PubChem BioAssay AID1159580 (chemical genetic matrix, 2015).
# “And” between values parts separate entries of the source, which are not always exact repeats. Equal values may be shown once. Out of some 5,500 compounds screened, about 2,000 (36%) were called active. Not shown: some 18% with an inconclusive outcome. Rule as the data show it: active = normalized growth mostly below about 0.91 (no sharp cut-off); inconclusive = no clear call, values can overlap the other calls; inactive = mostly above about 0.92. The list shows a part of the results.
# Assay: chemical genetic growth profiling, strain panel (AID 1159580);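 also: tested at 20 µM; growth read once vehicle control cultures reached saturation at 30 °C; 1 = growth at the plate median or of vehicle wells; lower values mean less growth of the strain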
# Conditions: S. cerevisiae deletion strains, growth OD
compound,measurement,setting,value
C/C(=C\CO)CC[C@H](C)CCC[C@H](C)CCCC(C)C,normalized growth,"locus YAL021C, strain ccr4, stronger effect = lower value",1.12 [resistant] (active)
same,normalized growth,"locus YAL026C, strain drs2, stronger effect = lower value",1.12 [resistant] (active)
same,normalized growth,"locus YAL030W, strain snc1, stronger effect = lower value",1.13 [resistant] (active)
same,normalized growth,"locus YBL061C, strain skt5, stronger effect = lower value",0.97 (inactive)
same,normalized growth,"locus YBR009C, strain hhf1, stronger effect = lower value",1.12 [resistant] (active)
same,normalized growth,"locus YBR021W, strain FUR4, stronger effect = lower value",1 (inactive)
same,normalized growth,"locus YBR023C, strain chs3, stronger effect = lower value",0.974 (inactive)
same,normalized growth,"locus YBR171W, strain sec66, stronger effect = lower value",1.11 (inactive)
same,normalized growth,"locus YBR229C, strain ROT2, stronger effect = lower value",1.04 (inactive)
same,normalized growth,"locus YBR231C, strain swc5, stronger effect = lower value",0.976 (inactive)
same,normalized growth,"locus YBR279W, strain paf1, stronger effect = lower value",0.993 (inactive)
same,normalized growth,"locus YCL011C, strain gbp2, stronger effect = lower value",1.14 [resistant] (active)
same,normalized growth,"locus YCL016C, strain dcc1, stronger effect = lower value",0.976 (inactive)
same,normalized growth,"locus YCL029C, strain bik1, stronger effect = lower value",1.08 (inactive)
same,normalized growth,"locus YCL061C, strain MRC1, stronger effect = lower value",1.11 [resistant] (active)
same,normalized growth,"locus YCL069W, strain vba3, stronger effect = lower value",1.11 [resistant] (active)
same,normalized growth,"locus YCR088W, strain abp1, stronger effect = lower value",1.12 [resistant] (active)
same,normalized growth,"locus YDL005C, strain med2, stronger effect = lower value",1.14 [resistant] (active)
same,normalized growth,"locus YDL035C, strain GPR1, stronger effect = lower value",1.07 (inactive)
same,normalized growth,"locus YDL040C, strain nat1, stronger effect = lower value",0.973 (inactive)
same,normalized growth,"locus YDL074C, strain BRE1, stronger effect = lower value",1.1 (inactive)
same,normalized growth,"locus YDL101C, strain DUN1, stronger effect = lower value",1.08 (inactive)
same,normalized growth,"locus YDL185W, strain tfp1, stronger effect = lower value",1.11 [resistant] (active)
same,normalized growth,"locus YDL192W, strain arf1, stronger effect = lower value",1.13 [resistant] (active)
same,normalized growth,"locus YDR001C, strain nth1, stronger effect = lower value",1.13 [resistant] (active)
same,normalized growth,"locus YDR069C, strain doa4, stronger effect = lower value",1.15 [resistant] (active)
same,normalized growth,"locus YDR101C, strain arx1, stronger effect = lower value",1.11 [resistant] (active)
same,normalized growth,"locus YDR137W, strain rgp1, stronger effect = lower value",0.93 (inactive)
same,normalized growth,"locus YDR150W, strain NUM1, stronger effect = lower value",1.1 [resistant] (active)
same,normalized growth,"locus YDR159W, strain sac3, stronger effect = lower value",1.05 (inactive)
same,normalized growth,"locus YDR162C, strain NBP2, stronger effect = lower value",1.11 (inactive)
same,normalized growth,"locus YDR195W, strain ref2",1.09 (inactive)
same,normalized growth,"locus YDR297W, strain sur2, stronger effect = lower value",1.13 [resistant] (active)
same,normalized growth,"locus YDR318W, strain mcm21, stronger effect = lower value",1.13 [resistant] (active)
same,normalized growth,"locus YDR334W, strain swr1, stronger effect = lower value",1.14 [resistant] (active)
same,normalized growth,"locus YDR335W, strain msn5, stronger effect = lower value",1.13 [resistant] (active)
same,normalized growth,"locus YDR388W, stronger effect = lower value",1.12 [resistant] (active)
same,normalized growth,"locus YDR392W, strain spt3, stronger effect = lower value",1.11 (inactive)
same,normalized growth,"locus YDR502C, strain sam2, stronger effect = lower value",1.16 [resistant] (active)
same,normalized growth,"locus YEL003W, strain gim4, stronger effect = lower value",1.13 [resistant] (active)
same,normalized growth,"locus YEL037C, strain rad23, stronger effect = lower value",1.13 [resistant] (active)
same,normalized growth,"locus YEL061C, strain CIN8 (second series), stronger effect = lower value",1.14 [resistant] (active)
same,normalized growth,"locus YEL061C, strain CIN8, stronger effect = lower value",1.09 [resistant] (active)
same,normalized growth,"locus YER015W, strain faa2, stronger effect = lower value",1.12 [resistant] (active)
same,normalized growth,"locus YER016W, strain bim1, stronger effect = lower value",0.97 (inactive)
same,normalized growth,"locus YER110C, stronger effect = lower value",1.14 [resistant] (active)
same,normalized growth,"locus YER111C, strain swi4, stronger effect = lower value",1.06 (inactive)
same,normalized growth,"locus YER155C, strain BEM2 (second series), stronger effect = lower value",1.07 (inactive)
same,normalized growth,"locus YER155C, strain BEM2, stronger effect = lower value",1.02 (inactive)
same,normalized growth,"locus YER167W, strain BCK2, stronger effect = lower value",1.01 (inactive)
same,normalized growth,"locus YFR010W, strain ubp6, stronger effect = lower value",1.18 [resistant] (active)
same,normalized growth,"locus YGL078C, strain dbp3, stronger effect = lower value",1.13 [resistant] (active)
same,normalized growth,"locus YGL086W, strain mad1, stronger effect = lower value",1.09 [resistant] (active)
same,normalized growth,"locus YGL167C, strain pmr1, stronger effect = lower value",0.962 (inactive)
same,normalized growth,"locus YGL173C, strain kem1, stronger effect = lower value",1.1 [resistant] (active)
same,normalized growth,"locus YGL227W, strain vid30, stronger effect = lower value",1.12 [resistant] (active)
same,normalized growth,"locus YGL240W, strain doc1, stronger effect = lower value",1.13 [resistant] (active)
same,normalized growth,"locus YGL248W, strain PDE1, stronger effect = lower value",1.06 (inactive)
same,normalized growth,"locus YGL253W, strain hxk2, stronger effect = lower value",1.12 [resistant] (active)
same,normalized growth,"locus YGR078C, strain PAC10, stronger effect = lower value",1.13 (inactive)
same,normalized growth,"locus YGR135W, strain pre9, stronger effect = lower value",1.15 [resistant] (active)
same,normalized growth,"locus YGR229C, strain SMI1, stronger effect = lower value",1.14 (inactive)
same,normalized growth,"locus YGR252W, strain gcn5, stronger effect = lower value",1.1 (inactive)
same,normalized growth,"locus YHR013C, strain ard1, stronger effect = lower value",0.945 (inactive)
same,normalized growth,"locus YHR027C, strain rpn1, stronger effect = lower value",1.14 [resistant] (active)
same,normalized growth,"locus YHR030C, strain SLT2, stronger effect = lower value",1.09 [resistant] (active) and 0.974 (inactive)
same,normalized growth,"locus YHR079C, strain IRE1 (second series), stronger effect = lower value",1.13 [resistant] (active)
same,normalized growth,"locus YHR079C, strain IRE1, stronger effect = lower value",0.966 (inactive)
same,normalized growth,"locus YHR094C, strain hxt1, stronger effect = lower value",1.14 [resistant] (active)
same,normalized growth,"locus YHR129C, strain ARP1, stronger effect = lower value",1.08 (inactive)
same,normalized growth,"locus YHR142W, strain chs7, stronger effect = lower value",1.09 (inactive)
same,normalized growth,"locus YHR200W, strain rpn10, stronger effect = lower value",1.13 [resistant] (active)
same,normalized growth,"locus YIL066C, strain RNR3, stronger effect = lower value",1.09 (inactive)
same,normalized growth,"locus YIL073C, strain SPO22, stronger effect = lower value",1.25 (inactive)
same,normalized growth,"locus YIL125W, strain kgd1, stronger effect = lower value",1.12 [resistant] (active)
same,normalized growth,"locus YIR030C, strain dcg1, stronger effect = lower value",1.13 [resistant] (active)
same,normalized growth,"locus YJL092W, strain hpr5, stronger effect = lower value",1.13 [resistant] (active)
same,normalized growth,"locus YJL095W, strain BCK1 (second series), stronger effect = lower value",1.02 (inactive)
same,normalized growth,"locus YJL095W, strain BCK1, stronger effect = lower value",1.1 (inactive) and 0.966 (inactive)
same,normalized growth,"locus YJL115W, strain asf1, stronger effect = lower value",1.14 [resistant] (active)
same,normalized growth,"locus YJL129C, strain trk1, stronger effect = lower value",1.09 (inactive)
same,normalized growth,"locus YJL134W, strain LCB3, stronger effect = lower value",1.09 [resistant] (active)
same,normalized growth,"locus YJL154C, strain vps35, stronger effect = lower value",1.13 [resistant] (active)
same,normalized growth,"locus YJL164C, strain tpk1, stronger effect = lower value",1.13 [resistant] (active)
same,normalized growth,"locus YJL166W, strain qcr8, stronger effect = lower value",1.13 [resistant] (active)
same,normalized growth,"locus YJL168C, strain set2, stronger effect = lower value",1.13 [resistant] (active)
same,normalized growth,"locus YJL187C, strain SWE1 (second series), stronger effect = lower value",1.1 (inactive)
same,normalized growth,"locus YJL187C, strain SWE1, stronger effect = lower value",1.07 (inactive)
same,normalized growth,"locus YJR043C, strain POL32, stronger effect = lower value",1.12 (inactive)
